19 compounds from PubChem BioAssay (EPA / NIEHS) can be followed below.

Inconclusive results are not listed. The source made the active and inactive calls. The calls were made as follows, unless noted: active = hit-call score of the fitted dose curve at least 0.9, where 1 is the maximum; inactive = score below 0.9.

Assay [1] in a line: ATG_NFI_CIS: Attagene CIS-FACTORIAL HepG2 Assay for human Nuclear Factor I (NFI) (AID 2282989). The conditions noted are these: HepG2 cis-regulatory reporter, NFI response element transcription; actives raise or lower the signal. The method in brief:
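Multiplexed cis-reporter system in human HepG2 cells reports native TF activity as reporter mRNA induction 24 h post-dose. Fragments labelled with 6-FAM, HpaI-digested and resolved by capillary electrophoresis; activity fitted both directions versus DMSO.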

In assay [2] the target is Myc proto-oncogene protein (Homo sapiens) (UniProt P01106). Kind of assay: ATG_Myc_CIS: Attagene CIS-FACTORIAL HepG2 Assay for human Myelocytomatosis (Myc) Proto-Oncogene Transcription Factor (AID 2282990). Particulars: HepG2, Attagene cis-reporter transcription factor activity; actives raise or lower the signal. The method in brief: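 Cells of the HepG2 human liver line bear multiple cis-driven reporter transcription units. Reporter mRNA after 24 h exposure is reverse-transcribed, amplified, labelled and resolved by capillary electrophoresis, with gain- or loss-of-signal fitting relative to DMSO.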

Assay [3] can be described thus: ATG_NF_kB_CIS: Attagene CIS-FACTORIAL HepG2 Assay for human Nuclear Factor Kappa B (NF-kB) (AID 2282991). Particulars: HepG2 Attagene cis-factorial NF-kB reporter mRNA; actives raise or lower the signal. Summed up: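 HepG2, transient multi-reporter transfection, cis promoter elements (endogenous TFs). 24 h exposure. Total RNA → RT → PCR → 6-FAM label → HpaI → CE. Gain/loss vs DMSO.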

The nature of assay [4]: ATG_NRF2_ARE_CIS: Attagene CIS-FACTORIAL HepG2 Assay for human Nuclear Factor Erythroid 2 Related Factor 2 (NFR2) response to Antioxidant Response Elements (ARE) (AID 2282992). The conditions noted are these: HepG2 Attagene ARE/NRF2 reporter, transcription factor activity; actives raise or lower the signal. Summed up: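 Endogenous transcription factor activity read out as reporter transcript levels (RT-PCR plus capillary electrophoresis, fluorescence) in transiently transfected HepG2 cells. Measured at 24 h after dosing; gain or loss of signal fitted versus DMSO.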

The nature of assay [5]: ATG_Oct_MLP_CIS: Attagene CIS-FACTORIAL HepG2 Assay for human Octamer-Binding Transcription Factor (Oct) (AID 2282993). Particulars: HepG2 Attagene cis-factorial Oct reporter, mRNA; actives raise or lower the signal. The method in brief: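 After 24 h compound exposure, transfected HepG2 cells were lysed for total RNA; reporter-specific cDNA was PCR-amplified, fluorescently labelled and sized by capillary electrophoresis. Bidirectional curve fitting used DMSO as baseline.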

Assay [6] has as its target Cellular tumor antigen p53 (Homo sapiens) (UniProt P04637). Kind of assay: ATG_p53_CIS: Attagene CIS-FACTORIAL HepG2 Assay for human p53 Transcription Factor (AID 2282994). The conditions noted are these: HepG2 p53 cis-element reporter, Attagene mRNA; actives raise or lower the signal. Summed up:
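Endogenous p53 activity read in transiently transfected HepG2 from a cis-element-driven reporter transcript after 24 h exposure. RNA reverse-transcribed, PCR-amplified, fluorescently labelled and sized by capillary electrophoresis; gain or loss fitted against DMSO baseline.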

The target in assay [7] is human Peroxisome Proliferator-activated Receptor delta (PPARd), PPARD (gene 5467) (UniProt Q03181). Kind of assay: ATG_PPARd_TRANS: Attagene TRANS-FACTORIAL HepG2 Assay for human Peroxisome Proliferator-activated Receptor delta (PPARd) (AID 2283002; active = hit-call score of the fitted dose curve at least 0.9, where 1 is the maximum). The method in brief:
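Cell-based TRANS reporter: HepG2, transient MRTU transfection, 24 h exposure. Readout = reporter mRNA (RT-PCR/CE, 6-FAM). Gain-of-signal fit vs DMSO control.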

Assay [8] concerns the target Nuclear receptor subfamily 1 group I member 2 (Homo sapiens) (UniProt O75469). Kind of assay: ATG_PXR_TRANS: Attagene TRANS-FACTORIAL HepG2 Assay for human Pregnane X Receptor (PXR) (AID 2283008; active = hit-call score of the fitted dose curve at least 0.9, where 1 is the maximum). Summed up:
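Transactivation by exogenous PXR–GAL4 fusion measured as reporter transcript induction after 24 h compound treatment of transfected human HepG2 cells. Read-out via RT-PCR and capillary electrophoresis of labelled fragments, fitted upward relative to DMSO.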

In assay [9] the target is human RAR-related Orphan Receptor beta (RORb), RORB (gene 6096) (UniProt Q92753). Kind of assay: ATG_RORb_TRANS: Attagene TRANS-FACTORIAL HepG2 Assay for human RAR-related Orphan Receptor beta (RORb) (AID 2283010; active = hit-call score of the fitted dose curve at least 0.9, where 1 is the maximum). Summed up: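 Multiplexed transcription-factor reporter assay: HepG2 cells transiently carrying NR-Gal4/GAL4-UAS constructs, 24 h treatment, mRNA quantified by RT-PCR plus capillary electrophoresis fluorescence; activity scored as induction over DMSO.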

The target of assay [10] is human RAR-related Orphan Receptor gamma (RORg), RORC (gene 6097) (UniProt P51449). Kind of assay: ATG_RORg_TRANS: Attagene TRANS-FACTORIAL HepG2 Assay for human RAR-related Orphan Receptor gamma (RORg) (AID 2283011; active = hit-call score of the fitted dose curve at least 0.9, where 1 is the maximum). The method in brief:
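Chimeric RORg-Gal4 transactivation in transfected HepG2; 24 h exposure; RT-PCR/capillary electrophoresis readout of reporter mRNA, DMSO baseline.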

In assay [11] the target is human Peroxisome Proliferator-activated Receptor alpha (PPARa), PPARA (gene 5465) (UniProt Q07869). The experiment in a line: ATG_PPARa_TRANS: Attagene TRANS-FACTORIAL HepG2 Assay for human Peroxisome Proliferator-activated Receptor alpha (PPARa) (AID 2283001; active = hit-call score of the fitted dose curve at least 0.9, where 1 is the maximum;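 as to AC50: potency for gain of reporter signal over DMSO so agonist or activator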). Summed up: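 Transfected HepG2 cells treated with test chemical for 24 h. RNA isolated, reverse-transcribed with oligo(dT), PCR-amplified, FAM-labelled and HpaI-digested. Fragments sized by capillary electrophoresis; gain-of-signal fit relative to DMSO.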

The target in assay [12] is Retinoic acid receptor alpha (Homo sapiens) (UniProt P10276). The experiment in a line: ATG_RARa_TRANS: Attagene TRANS-FACTORIAL HepG2 Assay for human Retinoic Acid Receptor alpha (RARa) (AID 2283005; active = hit-call score of the fitted dose curve at least 0.9, where 1 is the maximum). Summed up: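 Reporter transcripts, measured by RT-PCR with fluorescent labeling and capillary electrophoresis after 24 h dosing, reflect activity of an exogenous human RARa–GAL4 fusion in transiently transfected HepG2. Fitted for increase relative to DMSO.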

The target of assay [13] is Peroxisome proliferator-activated receptor gamma (Homo sapiens) (UniProt P37231). Kind of assay: ATG_PPARg_TRANS: Attagene TRANS-FACTORIAL HepG2 Assay for human Peroxisome Proliferator-activated Receptor-gamma (PPARg) (AID 2283007; active = hit-call score of the fitted dose curve at least 0.9, where 1 is the maximum). The method in brief:
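Multiplexed reporter transcription units in HepG2, 24 h dosing, reporter transcripts quantified by fluorescent RT-PCR and capillary electrophoresis. Increase over DMSO scored.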

Assay [14] concerns the target human Retinoic Acid Receptor gamma (RARg), RARG (gene 5916) (UniProt P13631). Kind of assay: ATG_RARg_TRANS: Attagene TRANS-FACTORIAL HepG2 Assay for human Retinoic Acid Receptor gamma (RARg) (AID 2283009; active = hit-call score of the fitted dose curve at least 0.9, where 1 is the maximum). Summed up: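 Gain-of-signal relative to DMSO is reported from fluorescent capillary electrophoresis of RT-PCR reporter products. These came from HepG2 cells expressing transfected RARg-GAL4 chimeras with UAS reporters, harvested 24 h after dosing.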

The nature of assay [15]: BSK_3C_TissueFactor: BioMAP Diversity Plus: 3C Assay for Tissue Factor Biomarker Activity (AID 2282997). Particulars: BioMAP 3C HUVEC, tissue factor biomarker readout; actives raise or lower the signal. The method in brief:
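In this endothelial system, HUVEC are treated for 24 h and Tissue Factor is assessed by ELISA, normalised to DMSO.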

Assay [16] is described as follows: BSK_3C_Proliferation: Cell Proliferation Assessment in the BioMAP Diversity Plus: 3C Assay (AID 2283006).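 Also: potency may reflect either rise or fall in cell number versus DMSO.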 The conditions noted are these: primary human endothelial cells (HUVEC). Summed up:
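Measured here: sulforhodamine B (0.1%) staining of TCA-fixed sub-confluent umbilical vein endothelial cultures 48 h post-dosing, absorbance 560 nm. DMSO served as negative control and baseline; both signal gain and loss were modelled.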

Chain of human RAR-related Orphan Receptor beta (RORb), RORB (gene 6096) (Q92753 whole entry, looked up, the tested form may be a part): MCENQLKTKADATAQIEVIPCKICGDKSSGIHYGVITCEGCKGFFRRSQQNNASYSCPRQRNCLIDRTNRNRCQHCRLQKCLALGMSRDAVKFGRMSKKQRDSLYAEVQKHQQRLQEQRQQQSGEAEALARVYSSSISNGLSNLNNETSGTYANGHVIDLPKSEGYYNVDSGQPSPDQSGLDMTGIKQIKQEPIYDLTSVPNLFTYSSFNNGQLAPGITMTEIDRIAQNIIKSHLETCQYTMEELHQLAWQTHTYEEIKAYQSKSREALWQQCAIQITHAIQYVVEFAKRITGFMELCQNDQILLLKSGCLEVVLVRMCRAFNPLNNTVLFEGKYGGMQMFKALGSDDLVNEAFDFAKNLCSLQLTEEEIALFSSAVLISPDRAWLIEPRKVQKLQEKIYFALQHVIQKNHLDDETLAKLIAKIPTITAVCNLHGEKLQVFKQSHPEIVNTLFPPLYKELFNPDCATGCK
Chain of human Peroxisome Proliferator-activated Receptor alpha (PPARa), PPARA (gene 5465) (Q07869 whole entry, looked up, the tested form may be a part): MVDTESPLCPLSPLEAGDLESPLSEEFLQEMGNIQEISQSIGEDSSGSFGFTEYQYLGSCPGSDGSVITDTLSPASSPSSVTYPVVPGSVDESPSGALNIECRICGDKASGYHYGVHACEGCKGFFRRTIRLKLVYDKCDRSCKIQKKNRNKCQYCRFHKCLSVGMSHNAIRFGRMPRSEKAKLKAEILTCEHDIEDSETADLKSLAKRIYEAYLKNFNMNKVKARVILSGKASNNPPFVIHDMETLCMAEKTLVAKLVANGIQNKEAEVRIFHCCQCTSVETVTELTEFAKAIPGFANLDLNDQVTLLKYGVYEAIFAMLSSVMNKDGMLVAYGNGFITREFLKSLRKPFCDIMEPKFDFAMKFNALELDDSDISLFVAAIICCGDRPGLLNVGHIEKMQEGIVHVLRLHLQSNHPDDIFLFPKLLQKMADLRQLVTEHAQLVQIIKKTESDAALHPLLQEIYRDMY
Chain of Cellular tumor antigen p53 (Homo sapiens) (P04637 whole entry, looked up): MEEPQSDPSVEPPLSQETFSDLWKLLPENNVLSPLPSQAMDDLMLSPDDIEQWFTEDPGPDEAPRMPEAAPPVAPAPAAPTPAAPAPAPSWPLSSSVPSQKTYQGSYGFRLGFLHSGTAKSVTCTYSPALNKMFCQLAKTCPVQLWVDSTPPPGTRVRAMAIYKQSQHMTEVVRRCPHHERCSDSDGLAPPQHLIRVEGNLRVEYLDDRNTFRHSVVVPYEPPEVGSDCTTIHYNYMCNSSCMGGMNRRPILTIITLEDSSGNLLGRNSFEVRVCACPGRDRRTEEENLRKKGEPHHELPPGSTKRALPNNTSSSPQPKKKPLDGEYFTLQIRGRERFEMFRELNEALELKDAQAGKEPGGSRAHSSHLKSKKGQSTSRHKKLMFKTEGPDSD
Chain of human Peroxisome Proliferator-activated Receptor delta (PPARd), PPARD (gene 5467) (Q03181 whole entry, looked up): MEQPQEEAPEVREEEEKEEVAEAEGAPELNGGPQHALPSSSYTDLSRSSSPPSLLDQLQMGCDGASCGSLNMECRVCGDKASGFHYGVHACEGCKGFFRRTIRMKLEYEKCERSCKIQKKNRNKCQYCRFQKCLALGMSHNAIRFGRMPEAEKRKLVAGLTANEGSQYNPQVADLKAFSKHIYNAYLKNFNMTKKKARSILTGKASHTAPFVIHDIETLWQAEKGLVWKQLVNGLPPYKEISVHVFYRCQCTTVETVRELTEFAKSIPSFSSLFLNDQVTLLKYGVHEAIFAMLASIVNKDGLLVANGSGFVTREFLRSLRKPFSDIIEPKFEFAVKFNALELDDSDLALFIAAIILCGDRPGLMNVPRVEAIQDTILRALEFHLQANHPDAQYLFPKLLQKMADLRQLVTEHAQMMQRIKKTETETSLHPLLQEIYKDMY
Chain of human RAR-related Orphan Receptor gamma (RORg), RORC (gene 6097) (P51449 whole entry, looked up, the tested form may be a part): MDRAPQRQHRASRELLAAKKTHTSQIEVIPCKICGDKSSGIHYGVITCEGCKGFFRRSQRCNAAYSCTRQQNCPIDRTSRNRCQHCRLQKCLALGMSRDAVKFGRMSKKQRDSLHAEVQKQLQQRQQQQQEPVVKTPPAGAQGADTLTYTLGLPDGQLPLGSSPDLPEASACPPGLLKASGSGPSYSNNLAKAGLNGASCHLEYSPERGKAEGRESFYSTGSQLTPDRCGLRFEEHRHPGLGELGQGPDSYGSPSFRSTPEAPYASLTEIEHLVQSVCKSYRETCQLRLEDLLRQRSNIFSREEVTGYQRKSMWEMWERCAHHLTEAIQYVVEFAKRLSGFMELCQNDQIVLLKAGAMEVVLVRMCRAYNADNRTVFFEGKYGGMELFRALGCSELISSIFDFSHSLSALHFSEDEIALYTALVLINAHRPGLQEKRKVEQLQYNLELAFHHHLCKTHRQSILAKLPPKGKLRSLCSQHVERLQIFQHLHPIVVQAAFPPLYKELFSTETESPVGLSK
Chain of Peroxisome proliferator-activated receptor gamma (Homo sapiens) (P37231 whole entry, looked up): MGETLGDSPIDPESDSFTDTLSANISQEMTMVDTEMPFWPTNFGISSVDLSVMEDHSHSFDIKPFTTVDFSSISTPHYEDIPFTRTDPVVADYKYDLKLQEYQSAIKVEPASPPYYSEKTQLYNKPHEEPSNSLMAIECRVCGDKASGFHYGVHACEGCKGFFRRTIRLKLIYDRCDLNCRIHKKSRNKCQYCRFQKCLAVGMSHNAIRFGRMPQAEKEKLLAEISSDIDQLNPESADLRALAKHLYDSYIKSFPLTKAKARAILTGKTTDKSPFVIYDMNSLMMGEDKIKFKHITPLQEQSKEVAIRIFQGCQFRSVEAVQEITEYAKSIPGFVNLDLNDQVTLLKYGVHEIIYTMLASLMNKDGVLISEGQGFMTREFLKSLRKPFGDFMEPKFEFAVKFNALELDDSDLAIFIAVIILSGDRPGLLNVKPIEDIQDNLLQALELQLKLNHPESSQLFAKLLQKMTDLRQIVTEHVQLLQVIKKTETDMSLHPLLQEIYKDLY
Chain of Myc proto-oncogene protein (Homo sapiens) (P01106 whole entry, looked up): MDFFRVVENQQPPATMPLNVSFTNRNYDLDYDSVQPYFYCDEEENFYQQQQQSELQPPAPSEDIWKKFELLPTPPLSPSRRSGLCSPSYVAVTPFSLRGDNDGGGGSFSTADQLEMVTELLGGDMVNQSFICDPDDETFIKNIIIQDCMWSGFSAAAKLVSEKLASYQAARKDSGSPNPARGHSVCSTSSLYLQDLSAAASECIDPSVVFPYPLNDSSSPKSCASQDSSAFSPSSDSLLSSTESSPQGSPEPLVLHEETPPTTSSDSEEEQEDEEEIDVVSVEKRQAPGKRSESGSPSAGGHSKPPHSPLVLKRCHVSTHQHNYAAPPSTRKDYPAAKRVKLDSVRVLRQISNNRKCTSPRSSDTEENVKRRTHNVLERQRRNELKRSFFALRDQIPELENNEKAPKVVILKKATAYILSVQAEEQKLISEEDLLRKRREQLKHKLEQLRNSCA
Chain of Nuclear receptor subfamily 1 group I member 2 (Homo sapiens) (O75469 whole entry, looked up, the tested form may be a part): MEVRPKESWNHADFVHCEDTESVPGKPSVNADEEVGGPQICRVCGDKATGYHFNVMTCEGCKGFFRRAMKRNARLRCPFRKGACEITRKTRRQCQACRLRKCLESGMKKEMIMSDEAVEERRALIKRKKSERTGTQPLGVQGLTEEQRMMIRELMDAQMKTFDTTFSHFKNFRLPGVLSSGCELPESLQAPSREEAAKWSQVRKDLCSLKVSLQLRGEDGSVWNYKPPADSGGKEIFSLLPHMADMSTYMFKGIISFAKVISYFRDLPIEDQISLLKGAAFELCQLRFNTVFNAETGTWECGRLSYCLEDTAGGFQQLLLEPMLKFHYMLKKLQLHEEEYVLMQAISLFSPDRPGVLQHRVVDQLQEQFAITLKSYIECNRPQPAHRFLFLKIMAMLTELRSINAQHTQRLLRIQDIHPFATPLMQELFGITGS
Chain of Retinoic acid receptor alpha (Homo sapiens) (P10276 whole entry, looked up, the tested form may be a part): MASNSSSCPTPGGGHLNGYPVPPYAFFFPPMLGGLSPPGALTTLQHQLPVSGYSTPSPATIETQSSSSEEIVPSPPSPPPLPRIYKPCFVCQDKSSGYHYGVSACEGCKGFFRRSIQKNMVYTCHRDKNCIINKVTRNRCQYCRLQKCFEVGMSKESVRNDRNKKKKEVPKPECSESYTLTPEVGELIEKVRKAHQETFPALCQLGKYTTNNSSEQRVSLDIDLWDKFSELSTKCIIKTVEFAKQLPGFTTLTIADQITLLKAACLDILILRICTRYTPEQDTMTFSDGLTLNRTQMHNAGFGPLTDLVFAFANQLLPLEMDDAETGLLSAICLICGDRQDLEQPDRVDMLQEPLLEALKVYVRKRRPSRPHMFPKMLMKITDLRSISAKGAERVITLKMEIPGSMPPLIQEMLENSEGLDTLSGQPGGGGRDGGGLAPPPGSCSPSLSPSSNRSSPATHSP
Chain of human Retinoic Acid Receptor gamma (RARg), RARG (gene 5916) (P13631 whole entry, looked up, the tested form may be a part): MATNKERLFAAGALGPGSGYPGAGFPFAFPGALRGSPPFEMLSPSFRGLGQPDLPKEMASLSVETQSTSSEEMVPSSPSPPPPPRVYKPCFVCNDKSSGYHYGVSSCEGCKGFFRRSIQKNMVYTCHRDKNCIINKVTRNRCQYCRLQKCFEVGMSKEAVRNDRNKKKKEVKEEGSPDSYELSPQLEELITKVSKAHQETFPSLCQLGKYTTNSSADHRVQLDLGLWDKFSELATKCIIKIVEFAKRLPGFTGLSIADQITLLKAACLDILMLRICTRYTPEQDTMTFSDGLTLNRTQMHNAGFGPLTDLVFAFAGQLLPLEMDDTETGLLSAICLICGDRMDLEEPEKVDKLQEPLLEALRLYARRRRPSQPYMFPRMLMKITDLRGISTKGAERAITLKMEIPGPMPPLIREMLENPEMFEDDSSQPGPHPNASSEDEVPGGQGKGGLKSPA

What is called AC50 is the concentration at which the activity in the assay is half-maximal. Consider `Clc1nc(C(Cl)(Cl)Cl)c(Cl)c(Cl)c1Cl`, for which the AC50 in [1] was 52.4 µM (active); in assay [4], 27.6 µM (active); in [8], 21.2 µM (active). In addition, the outcome in assay [2], in [3], in [5], in assay [6], in assay [7] and in assay [9] was inactive. The call in assay [10] was inactive.
On to `CC(CCO)CCCC(C)(C)O` (stereo not drawn), for which the compound was classed as inactive in assay [1], in assay [2], in assay [3], in assay [4], in assay [5] and in assay [11]. Further, the outcome in assay [7], in assay [8] and in assay [10] was inactive.
For `O=C(O)CN(CCN(CC(=O)O)CC(=O)O)CCN(CC(=O)O)CC(=O)O`, the call in [1], in assay [2], in assay [3], in [4], in [5] and in assay [11] was inactive. In addition, the result in assay [7], in assay [12], in [13], in assay [14], in assay [9] and in assay [10] was inactive.
For `CCCCN`, the outcome in assay [1], in [2], in assay [3], in assay [4], in [5] and in assay [6] was inactive. The outcome in assay [13] and in [9] was inactive.
Regarding `O=[N+]([O-])c1ccc(Nc2ccc(Nc3ccccc3)c(S(=O)(=O)O)c2)c([N+](=O)[O-])c1`, the call in assay [1], in assay [2], in [3], in assay [5], in assay [7] and in assay [9] was inactive. Moreover, the concentration at half-maximal activity (AC50) in [4] was 171 µM (active); in assay [6], 178 µM (active).
For `COc1cc(C)cc(O)c1`, the compound was called inactive in [1], in assay [2], in [3], in assay [4], in [5] and in assay [11]. The compound was classed as inactive in assay [7], in assay [8], in assay [9] and in assay [10].
For the compound `CC(C)(N)CO`, the result in assay [1], in [2], in [3], in [4], in assay [5] and in [6] was inactive. Moreover, the outcome in assay [8] was inactive.
As to `CN(C)CCCN`, the outcome in assay [1], in assay [2], in [3], in assay [4], in [5] and in [6] was inactive. Moreover, the result in assay [13] was inactive.
Consider `CCC(C)(O)CCC=C(C)C` (stereo not drawn), for which the outcome in assay [1], in assay [2], in [3], in assay [4], in assay [5] and in assay [6] was inactive. For the same compound, the outcome in [7], in assay [8] and in [9] was inactive.
Regarding `Clc1ccc2c(c1)C(N1CCNCC1)=Nc1ccccc1O2`, the call in assay [1], in [2], in [3], in [4] and in [13] was inactive. Also, the concentration at half-maximal activity (AC50) is 47 µM (active) in [5], 53.9 µM (active) in assay [11], 52.9 µM (active) in assay [7] and 44.1 µM (active) in [8].
Turning to `Cc1c(Cl)c(=O)oc2cc(O)ccc12`, the compound was called inactive in [1], in assay [2], in assay [3], in assay [5], in assay [6] and in assay [7]. Also, the compound was called inactive in assay [8]. Further, the AC50 in assay [4] is 78.5 µM (active).
On to `Nc1ccc(F)c([N+](=O)[O-])c1`, for which the result in [1], in [2], in assay [3], in assay [4], in assay [5] and in assay [6] was inactive. Moreover, the compound was called inactive in assay [7], in assay [13] and in assay [10].
`CC(=O)Nc1ccc(C)cc1C`: the call in [1], in assay [2], in assay [3], in assay [4], in assay [5] and in [6] was inactive. The result in assay [7], in assay [8], in [9] and in assay [10] was inactive.
Take `C#C[C@]1(O)CC[C@H]2[C@@H]3CCC4=Cc5oncc5C[C@]4(C)[C@H]3CC[C@@]21C`: the result in assay [15] was inactive. The half-maximal activity concentration (AC50) in assay [16] is 20 µM (active).
As to `O=C(O)C[C@H](O)C[C@H](O)/C=C/c1c(C2CC2)nc2ccccc2c1-c1ccc(F)cc1`, the outcome in assay [15] was inactive.
For the compound `CC1CCC(C(C)CS)CC1S` (stereo not drawn), the AC50 in assay [16] was 25.7 µM (active).
`O=C1O[C@@H]2[C@@H](O)[C@H](O)O[C@@H]2[C@H]1O`: the outcome in [1], in assay [2], in [3], in assay [5], in assay [6] and in [11] was inactive. For the same compound, the compound was called inactive in assay [13].
As for `OCC(CO)(CO)COCC(CO)(CO)CO`, the result in [1], in [2], in assay [3], in assay [5], in assay [6] and in [11] was inactive. For the same compound, the compound was classed as inactive in assay [8].
On to `CCCCCCCCCCCCCOS(=O)(=O)O`, for which the compound was called inactive in assay [1], in assay [2], in [3], in assay [5], in [7] and in [8]. In addition, the compound was classed as inactive in assay [10]. Also, the AC50 in assay [11] is 3.35 µM (active); in assay [13], 12 µM (active).
